The list is not random: actives were taken first. Their share in the collection is about 10%.
BAZ2B block: qHTS Assay for Inhibitors of BAZ2B; actives 4.4% (n = 360,000); AlphaScreen BAZ2B-H3K14Ac peptide displacement; Potency, µM (highest dose often 114 µM), inactives show at the top dose activity change, negative = inhibition, usual class: inhibitors; also: % is scaled to controls: 0 for no effect and ±100 for the full control effect; nearly all actives have a fitted effect of over 60% in size
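Complex of BAZ2B and biotin-H3K14Ac (50 nM apiece) forms over 30 min at RT, then faces library compounds up to 110 uM for another 30 min; AlphaScreen beads added, 20 min dark incubation, luminescence read.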
GLS inh: qHTS for Inhibitors of Glutaminase (GLS); Glutaminase kidney isoform, mitochondrial (Homo sapiens), O94925; GLS enzymatic activity, qHTS titration; Potency, µM (highest dose often 45.5 µM), for inactives: at the top dose activity change, negative = inhibition, most hits filed as inhibitors; actives 0.21% (n = 410,000); AID 624170, 2012; also: % is scaled to controls: 0 for no effect and ±100 for the full control effect
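Human kidney-isoform GLS in 45 mM KH2PO4 pH 8.2, 0.02% Tween-20, with compound, started with 1mM L-Glutamine (added stock). Glutamate oxidase/HRP/Amplex red coupled fluorescence read at start and after 30 min at RT.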
JMJD2A Tudor inh: qHTS Assay for Inhibitors of JMJD2A-Tudor Domain; Lysine-specific demethylase 4A (Homo sapiens), O75164; AlphaScreen JMJD2A-Tudor / H3K4me3 peptide binding; Potency, µM (top dose mostly 114 µM), for the others: at the highest dose activity change, negative = inhibition, actives largely listed as inhibitors; actives 4.4% (n = 390,000); also: % is scaled to controls: 0 for no effect and ±100 for the full control effect; nearly all actives have a fitted effect of over 50% in size
L3MBTL1 block: qHTS Assay for the Inhibitors of L3MBTL1; AlphaScreen L3MBTL1–H3K9me1 peptide binding; Potency, µM (top dose mostly 57.1 µM), for the others: top-dose activity, negative = inhibition, actives largely listed as inhibitors; actives 0.66% (n = 230,000); also: % is scaled to controls: 0 for no effect and ±100 for the full control effect; nearly all actives have a fitted effect of over 60% in size
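L3MBTL1 50 nM + b-AHA-H3(1-15)K9me1 75 nM, 30 min RT; compound added, 30 min RT; streptavidin donor/Ni-chelate acceptor beads 10 ug/mL each final, 30 min RT dark; AlphaScreen read.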
G9a block: qHTS Assay for Inhibitors of Histone Lysine Methyltransferase G9a. Histone-lysine N-methyltransferase EHMT2 (Homo sapiens), Q96KQ7. G9a H3K9 monomethylation, AlphaScreen, 2 h. Potency, µM (highest dose often 102 µM), inactives show at the top dose activity, negative = inhibition, usual class: inhibitors. actives 8.8% (n = 350,000); also: % is scaled to controls: 0 for no effect and ±100 for the full control effect; nearly all actives have a fitted effect of over 75% in size
Target sequence (Q96KQ7 913-1193 limits assumed): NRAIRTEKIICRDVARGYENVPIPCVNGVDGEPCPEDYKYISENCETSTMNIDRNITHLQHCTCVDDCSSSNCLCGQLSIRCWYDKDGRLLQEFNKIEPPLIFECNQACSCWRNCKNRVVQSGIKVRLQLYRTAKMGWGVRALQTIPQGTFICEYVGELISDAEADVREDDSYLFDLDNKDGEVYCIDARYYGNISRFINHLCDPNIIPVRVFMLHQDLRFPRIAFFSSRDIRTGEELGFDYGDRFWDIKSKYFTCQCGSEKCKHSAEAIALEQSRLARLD
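Chemiluminescent proximity detection of H3K9 monomethylation, read after 10 min bead incubation in the dark. Reaction: 20 nM G9a, 500 nM biotin-H3K9 peptide, 20 uM SAM cofactor, 2 h, room temperature, following 15 min enzyme-compound preincubation.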
HP1b chromo inh: HTS for Inhibitors of HP1-beta Chromodomain Interactions with Methylated Histone Tails | Chromobox protein homolog 1 (Homo sapiens), P83916 | AlphaScreen HP1-beta / biotin-H3K9me3 peptide binding | Potency, µM (doses to about 114 µM), for inactives: at the top dose activity change, negative = inhibition, most hits filed as inhibitors | actives 0.56% (n = 390,000) | AID 540317, 2011; also: nearly all actives have a fitted effect of over 70% in size
Target sequence (P83916 whole entry, looked up): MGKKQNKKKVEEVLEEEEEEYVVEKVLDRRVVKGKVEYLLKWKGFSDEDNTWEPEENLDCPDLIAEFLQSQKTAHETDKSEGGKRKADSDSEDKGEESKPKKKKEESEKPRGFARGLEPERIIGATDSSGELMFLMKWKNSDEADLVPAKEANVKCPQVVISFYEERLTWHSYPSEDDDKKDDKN
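HP1-beta protein (50 nM final) preincubated 30 min at room temperature with biotinylated H3(1-18)K9me3 peptide (50 nM) in PBS pH 7.4, 0.01% Tween-20, then compound added for 30 min. AlphaScreen streptavidin donor/nickel chelate acceptor beads (10 ug/mL final), 30 min dark, luminescence read.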
* marks the source's active call; other numbers are inactive results; ? = inconclusive; . = no result shown; [ ] = remark or other dose. Calls follow the shape of the dose curve; as a rule, active = well fitted curve in the direction sought with a large enough effect; inconclusive = small, poorly fitted or top-dose-only effect, or another doubt; inactive = no such curve, though single readings can be large; an effect the other way counts as inactive or inconclusive. Potency is read from the fitted curve at half-maximal effect.

SMILES | BAZ2B block | GLS inh | JMJD2A Tudor inh | L3MBTL1 block | G9a block | HP1b chromo inh
Cc1cccc(C)c1Nc1nnc(SCC(=O)c2ccc3c(c2)NC(=O)CO3)s1 | -5.3% | 9.5% | -16.9% | -4.9% | 11.2µM* | 21.5%
COc1ccc(N2CCN(C(=O)c3ccccc3N(C)S(=O)(=O)c3ccc(C)cc3)CC2)cc1 | 39.8µM* | 23.3% | ? | . | ? | -30.2%
COc1cccc(-n2nc(C(=O)O)c3ccccc3c2=O)c1 | -12.3% | -2.2% | -21.5% | 2.2% | ? | 27.3%
Nc1ccc(-c2nc3ccc(N)cc3[nH]2)cc1 | ? | 26.7% | 56.2µM* | -12.1% | -38.8% | ?
CCc1ccc(OCC(=O)Nc2ccc(N3CCN(S(C)(=O)=O)CC3)cc2)cc1 | 13.0% | 1.3% | 1.5% | 5.0% | 79.4µM* | 34.0%
OCC(O)C(O)C(O)C(O)C1NCCS1 (stereo unspecified) | 21.2% | -6.6% | -10.5% | . | 50.1µM* | ?
Cc1cccc(OCc2nc(-c3ccccn3)n[nH]2)c1 | 8.91µM* | 1.4% | 12.6µM* | . | 22.6%[59 µM] | 45.9%
COc1ccc(C(=O)NC(=S)Nc2nnn(C)n2)cc1 | 50.1µM* | 1.2% | 31.6µM* | 4.0% | 3.55µM* | -36.9%
Cc1cc(C)c(S(=O)(=O)N2CCC(n3c(C(F)(F)F)nc4cccnc43)CC2)c(C)c1 | 3.4% | 2.0% | -12.0% | . | 4.5%[59 µM] | 13.9%
O=C(CCN1C(=O)/C(=C\C=C\c2ccccc2)SC1=S)Nc1ccccc1C(=O)O | -11.1% | -2.4% | 44.7µM* | . | 72.7% | ?
O=C(NC(c1ccccc1)c1ccccc1)c1ccccc1 | . | -1.9% | -9.0% | . | . | 28.9%[57 µM]
CCOC(=O)c1sc(Nc2ccc(Br)cc2)nc1C | -25.6% | 2.4% | 56.2µM* | 5.8% | ? | 8.9%
CC(Sc1nc(N)c2c3c(sc2n1)CSC(C)(C)C3)C(=O)Nc1ccccc1 (stereo unspecified) | -7.4% | ? | 11.2µM* | -2.3% | -19.7% | ?
CCc1ccc(Cn2c(CNS(=O)(=O)c3ccc(F)c(Cl)c3)nc3cccnc32)cc1 | -1.4% | -5.5% | -12.3% | . | 31.4%[59 µM] | 13.3%[57 µM]
C=CCc1cc(OC)ccc1OCC(O)CN1CCN(c2ccc(OC)cc2)CC1 (stereo unspecified) | 35.5µM* | 32.9% | 44.7µM* | -17.9% | 28.2µM* | -41.6%
O=C(CSc1nn(-c2ccc(Cl)cc2)c(=S)s1)N1CCN(C(=O)c2ccco2)CC1 | 18.9% | 4.6% | -16.0% | -14.3% | 79.4µM* | 6.4%
COC(=O)CN1CC(=O)c2ccccc2S1(=O)=O | . | . | -26.2% | . | . | 44.8%
COc1ccccc1Nc1nc(N)nc(CN2CCC(C)CC2)n1 | -26.4% | -0.1% | ? | . | -7.4%[59 µM] | 13.9%
Cn1c(CCNC(=O)c2ccco2)nc2cc(NC(=O)c3ccco3)ccc21 | -6.8% | 3.5% | 3.0% | -2.1% | 14.1µM* | 43.4%
CCCOc1ccc(N2C(=O)C3ON(c4ccccc4)C(c4ccc(O)c(OC)c4)C3C2=O)cc1 (stereo unspecified) | -19.1% | ? | -24.7% | . | 50.1µM* | 18.6%
CC1(C)CC(=O)C2=C(C1)NC(=S)C(C#N)C21CCCCC1 (stereo unspecified) | ? | -19.1% | 7.94µM* | . | 0.501µM* | ?
Cc1ccc(Cl)cc1NC(=O)Cn1c(SCC(=O)NCc2ccccc2)nc2ccccc21 | -17.0% | -0.9% | -7.0% | . | 1.5%[12.7 µM] | 24.1%
CC1CCCN(S(=O)(=O)c2ccc(C(=O)Nc3nnc(C4=COCCO4)o3)cc2)C1 (stereo unspecified) | 79.4µM* | . | . | . | . | .
CCOc1ccc(C(=O)NCc2nc(-c3ccc(Cl)cc3)no2)cc1OCC | -1.8% | -12.9% | 5.2% | . | 5.4%[59 µM] | 28.6%
O=C(CCNS(=O)(=O)c1ccc2c(c1)CCCC(=O)N2)Nc1cccc(Cl)c1 | 4.5%[57.1 µM] | -7.7% | -23.6% | . | -1.6%[59 µM] | -1.5%
SMILES | BAZ2B block | GLS inh | JMJD2A Tudor inh | L3MBTL1 block | G9a block | HP1b chromo inh
COc1ccc(CN2CCN(C(=O)c3ccccc3F)CC2)c(OC)c1OC | . | -3.7% | 1.78µM* | . | . | ?
C#CCOCCOCCOCCNc1nc(N2CCN(C(=O)Cn3cc(CCCN=C(N)N)nn3)CC2)nc(N2CCN(C(=O)[C@H](C(C)C)n3cc(CCO)nn3)CC2)n1 | -12.0% | -6.8% | -15.3% | 9.2% | 50.1µM* | 26.1%
OC(CN(Cc1ccccc1)Cc1ccccc1)c1ccccc1 (stereo unspecified) | . | -0.6% | 148.3% | . | . | 85.4%[57 µM]
CC(C)(C)c1ccc(Oc2ccc(NC(=O)c3ccccc3C(=O)O)cn2)cc1 | -22.0% | -2.1% | -17.6% | -20.8% | 56.2µM* | 76.9%
COc1cc(Cl)c(C)cc1NC(=O)C(OC(=O)CNC(=O)c1ccccc1)c1ccccc1 (stereo unspecified) | . | . | -21.9% | . | . | .
O=C(Nc1ccc(S(=O)(=O)Nc2cnc3ccccc3n2)cc1)c1ccc(Cl)cc1Cl | . | -0.5% | -5.7% | . | . | -11.5%
O=C(/C=C/c1ccc([N+](=O)[O-])cc1)Nc1cccc(C(=O)Nc2ccccc2C(=O)O)c1 | ? | ? | ? | ? | 44.7µM* | ?
CCOc1ccc(CC(=O)OCN2C(=O)c3ccccc3C2=O)cc1 | -3.0% | 6.2% | -3.4% | 17.1% | 39.8µM* | 22.6%
CC1(C)O[C@H]2C[C@@H]3[C@H]4CCC5=CC(=O)C=C[C@]5(C)[C@@]4(F)[C@@H](O)C[C@]3(C)[C@]2(C(=O)CO)O1 | . | -9.2% | . | . | 19.0%[59 µM] | .
O=C(c1ccc(C(=O)N2CCN(c3ccccc3F)CC2)nc1)N1CCN(c2ccccc2F)CC1 | -15.9% | -8.6% | 79.4µM* | 5.2% | ? | 9.8%
CCCOc1ccc(N2C(=O)CC(SCCc3nc4ccccc4[nH]3)C2=O)cc1 (stereo unspecified) | -13.8% | -1.9% | -18.8% | 4.3% | -4.1% | 53.8%
Cc1ccc(Nc2nc(N)nc(CN3CCN(C)CC3)n2)cc1C | 12.3% | . | . | 7.6% | ? | .
CCc1ccc(CN(C(=O)c2ccco2)C2CCS(=O)(=O)C2)cc1 (stereo unspecified) | 2.0% | -1.1% | 22.4µM* | . | ? | 12.3%
CC(CNC(=O)Cn1ccc2cc(S(=O)(=O)N3CCCCCC3)ccc21)c1ccccc1 (stereo unspecified) | -11.8% | -7.3% | -23.8% | . | -26.2%[59 µM] | 23.8%
COc1cc2c(cc1OC)CN(C(=O)CCNC(=O)c1ccc(Br)cc1)CC2 | -3.9% | 1.0% | -6.9% | -2.5% | ? | 15.4%

Compound activity as filed in PubChem BioAssay.
